The source of these data is PubChem BioAssay.

For experiment [1], the system named is Human papillomavirus type 1a protein E7 (residues 44-93). The experiment can be described thus: HPV1a E7 fragment binders on microarrays, primary screen, biochemical, small-molecule microarray, residues 44-93, 635 nm fluorescence (AID 1108).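 Further: E7 fragment applied at 1 µg/mL in TBST for 1 h at 4 C; score combines spot fluorescence with its signal to noise ratio.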 The conditions noted are these: small-molecule microarray binding, fluorescence 635 nm; higher = more signal.
Experiment [2] is described as follows: modulators of HCV replicon luciferase signal, primary screen, HCV replication inhibitor project, Huh7 cells, luciferase reporter (AID 1109).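 Further: huh7 hepatoma cells harbouring a luciferase neomycin HCV replicon reporter; luciferase luminescence as measure of HCV replicon replication; test concentration not given here.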 The settings on record: 48 h, higher = more signal.
Experiment [3] has as its target Left-right determination factor 2 (Homo sapiens) (UniProt O00292). The experiment can be described thus: LEFTY2 binders on small-molecule microarrays, primary screen, biochemical, small-molecule microarray, 635 nm fluorescence scan (AID 1110). The settings on record: LEFTY2 binding, higher = more signal.
The target in experiment [4] is Calmodulin-1 (Homo sapiens) (UniProt P0DP23). Nature of the experiment: CALM1 binders on microarrays, EGTA buffer, profiling panel, biochemical, small-molecule microarray, Cy5-labelled CALM1 (AID 1111).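 Further: labelled calmodulin applied in Tris saline Tween buffer holding calcium plus EGTA and DTT.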 The conditions noted are these: Cy5-CALM1 binding fluorescence, higher = more signal.
For experiment [5] the target is unchanged. Nature of the experiment: calcium-bound CALM1 binders on microarrays, profiling panel, artefact control for SMM control-protein annotation, biochemical, small-molecule microarray, Cy5-labelled CALM1, plus calcium (AID 1112).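 Further: score merges spot fluorescence with signal to noise from triplicate slides.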 The settings on record: Cy5-CALM1 binding fluorescence, higher = more signal.
Experiment [6] can be described thus: small-molecule microarray binders of probe aWnt5a, primary screen, biochemical, biotinylated probe, 635/667 nm fluorescence (AID 1113).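 Further: score merges 667 nm fluorescence intensity with signal-to-noise per printed feature.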 The settings on record: higher = more signal.
Experiment [7] can be described thus: small-molecule microarray binders of probe aShh, primary screen, biochemical, biotinylated probe, 635/667 nm fluorescence (AID 1114).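 Further: probe is biotin-labelled aShh protein from a stem cell growth factor screen; measures binding of labelled protein to compounds printed on the slide; score merges feature fluorescence at 667 nm with signal-to-noise.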 The conditions noted are these: higher = more signal.
Experiment [8] is described as follows: small-molecule microarray binders of probe aNog, primary screen, biochemical, biotinylated probe, 635/667 nm fluorescence (AID 1115).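 Further: probe is biotinylated aNog protein used at 0.15 µg/mL for 1 h at 4 C; z-score combines 667 nm fluorescence of each spot with its signal to noise.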 The settings on record: higher = more signal.
For experiment [9], the target named is Torsin-1A-interacting protein 1 (Homo sapiens) (UniProt Q5JTV8). The experiment can be described thus: LAP1 binders from COS7 cell lysate, primary screen, small-molecule microarray, 635/667 nm fluorescence (AID 1116). The settings on record: COS7-hLAP1 lysate binding, 635 nm fluorescence, higher = more signal.
Experiment [10] has as its target Alpha-bungarotoxin (Bungarus multicinctus) (UniProt P60615). Nature of the experiment: alpha-bungarotoxin binders on microarray, profiling panel, artefact control for SMM control protein annotation, biochemical, small-molecule microarray, Alexa647 label, 635/667 nm fluorescence (AID 1117). The conditions noted are these: alpha-BTX-A647 binding fluorescence, higher = more signal.

The next experiment has as its target Albumin (Bos taurus) (UniProt P02769). The experiment can be described thus: bovine serum albumin binders on microarray, profiling panel, artefact control for SMM control protein annotation, biochemical, small-molecule microarray, Alexa647 label, 635/667 nm fluorescence (AID 1118).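 Further: score merges 667 nm emission intensity and signal-to-noise per printed compound spot.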 The conditions noted are these: BSA-A647 binding, fluorescence 635 nm, higher = more signal.

Experiment [11] in a line: small-molecule microarray binders of probe aXIP, primary screen, biochemical, NeuroSMM set, 635/667 nm fluorescence (AID 1119).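 Further: probe is the protein aXip251-270 applied at 1 µg/mL to compound-printed slides; binding of probe to printed compounds measured as 667 nm fluorescence plus signal to noise.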 The settings on record: higher = more signal, called active from +8 up or from −8 down.
The nature of experiment [12]: small-molecule binders of probe aNOTCH3, primary screen, biochemical, small-molecule microarray, 635/667 nm fluorescence (AID 1120).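 Further: probe is a biotin-tagged antibody raised against NOTCH3 rather than NOTCH3 protein; score merges spot fluorescence near 667 nm with spot signal to noise.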 The settings on record: higher = more signal.
Experiment [13] is described as follows: small-molecule binders of probe aNOTCH2, primary screen, biochemical, small-molecule microarray, 635/667 nm fluorescence (AID 1121).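 Further: score merges feature fluorescence read at 667 nm with its signal to noise.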 The settings on record: higher = more signal.
The target of experiment [14] is Carbonic anhydrase 2 (Homo sapiens) (UniProt P00918). Nature of the experiment: CAII small-molecule binders, profiling panel, biochemical, small-molecule microarray, Alexa647-labelled CAII (AID 1122). The settings on record: CAII-A647 binding fluorescence, higher = more signal.
Experiment [15] can be described thus: COS7 lysate on small-molecule microarray, probe aHis, 635 nm (AID 1123).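 Further: z-score combines 667nm fluorescence intensity with signal-to-noise per printed compound spot.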 The settings on record: COS7 cell lysate, fluorescence, higher = more signal.
A short description of experiment [16]: compound binding in COS7 lysate, probe aLAP1, primary screen, cell lysate, small-molecule microarray (AID 1124).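 Further: lysate comes from COS7 cells expressing LAP1 and is applied at 0.3 µg/mL; score merges spot fluorescence near 667 nm with signal-to-noise over triplicate slides.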 The conditions noted are these: probe aLAP1, fluorescence, higher = more signal.
In the next experiment the test system is Sam68 (KHDRBS1). The experiment can be described thus: Sam68 small-molecule binders, primary screen, biochemical, small-molecule microarray, 635 nm fluorescence (AID 1125).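 Further: score merges 667 nm channel intensity with signal to noise over triplicate slides.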 The settings on record: small-molecule microarray binding, higher = more signal.
Experiment [17] deals with Chordin-like protein 2 (CHRDL2). The experiment can be described thus: CHRDL2 small-molecule binders, primary screen, biochemical, small-molecule microarray, 635 nm fluorescence (AID 1126).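 Further: printed compound slides probed with Chrdl2 protein at 4 µg/mL for 1 h at 4 C; score merges 667 nm emission intensity with signal to noise over three replicate slides.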 The settings on record: small-molecule microarray binding, fluorescence 635 nm; higher = more signal.
Experiment [18] deals with Concanavalin-A (Canavalia ensiformis) (UniProt P02866). Nature of the experiment: ConA small-molecule binders, primary screen, artefact control for SMM control protein annotation, biochemical, small-molecule microarray, Alexa647 label, 635 nm (AID 1127).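 Further: z combines 667 nm emission intensity with signal-to-noise across three replicate slides.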 The conditions noted are these: ConA-A647 binding fluorescence, higher = more signal.

Active and inactive are the calls of the source.

Sequence of Albumin (Bos taurus) (P02769 whole entry, looked up): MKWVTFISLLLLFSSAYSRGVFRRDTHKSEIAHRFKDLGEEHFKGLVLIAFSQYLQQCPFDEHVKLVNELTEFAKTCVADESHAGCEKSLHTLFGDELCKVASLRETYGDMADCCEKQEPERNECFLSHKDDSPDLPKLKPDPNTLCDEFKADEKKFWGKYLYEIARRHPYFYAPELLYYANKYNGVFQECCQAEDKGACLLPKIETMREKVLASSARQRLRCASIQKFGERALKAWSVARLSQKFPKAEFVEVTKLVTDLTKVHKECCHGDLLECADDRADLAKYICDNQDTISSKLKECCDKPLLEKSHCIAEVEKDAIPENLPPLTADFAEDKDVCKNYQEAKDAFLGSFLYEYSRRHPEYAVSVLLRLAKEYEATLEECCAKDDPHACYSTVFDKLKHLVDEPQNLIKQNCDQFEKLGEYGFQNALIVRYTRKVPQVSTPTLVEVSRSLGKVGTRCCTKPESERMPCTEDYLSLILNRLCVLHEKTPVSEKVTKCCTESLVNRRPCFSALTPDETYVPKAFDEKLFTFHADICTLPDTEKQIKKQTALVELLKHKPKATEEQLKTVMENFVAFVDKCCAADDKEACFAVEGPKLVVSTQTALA
Sequence of Concanavalin-A (Canavalia ensiformis) (P02866 whole entry, looked up): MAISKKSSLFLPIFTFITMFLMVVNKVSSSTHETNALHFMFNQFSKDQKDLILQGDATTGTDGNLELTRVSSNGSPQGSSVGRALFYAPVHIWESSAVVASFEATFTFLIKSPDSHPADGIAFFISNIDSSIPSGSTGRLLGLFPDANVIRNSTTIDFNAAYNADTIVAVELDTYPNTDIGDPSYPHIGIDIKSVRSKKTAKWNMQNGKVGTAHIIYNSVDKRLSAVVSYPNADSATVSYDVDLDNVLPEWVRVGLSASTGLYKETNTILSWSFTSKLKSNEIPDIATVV
Sequence of Alpha-bungarotoxin (Bungarus multicinctus) (P60615 whole entry, looked up): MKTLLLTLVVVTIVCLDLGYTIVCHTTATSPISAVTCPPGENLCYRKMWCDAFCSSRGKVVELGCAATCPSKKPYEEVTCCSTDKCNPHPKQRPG
Sequence of Torsin-1A-interacting protein 1 (Homo sapiens) (Q5JTV8 whole entry, looked up): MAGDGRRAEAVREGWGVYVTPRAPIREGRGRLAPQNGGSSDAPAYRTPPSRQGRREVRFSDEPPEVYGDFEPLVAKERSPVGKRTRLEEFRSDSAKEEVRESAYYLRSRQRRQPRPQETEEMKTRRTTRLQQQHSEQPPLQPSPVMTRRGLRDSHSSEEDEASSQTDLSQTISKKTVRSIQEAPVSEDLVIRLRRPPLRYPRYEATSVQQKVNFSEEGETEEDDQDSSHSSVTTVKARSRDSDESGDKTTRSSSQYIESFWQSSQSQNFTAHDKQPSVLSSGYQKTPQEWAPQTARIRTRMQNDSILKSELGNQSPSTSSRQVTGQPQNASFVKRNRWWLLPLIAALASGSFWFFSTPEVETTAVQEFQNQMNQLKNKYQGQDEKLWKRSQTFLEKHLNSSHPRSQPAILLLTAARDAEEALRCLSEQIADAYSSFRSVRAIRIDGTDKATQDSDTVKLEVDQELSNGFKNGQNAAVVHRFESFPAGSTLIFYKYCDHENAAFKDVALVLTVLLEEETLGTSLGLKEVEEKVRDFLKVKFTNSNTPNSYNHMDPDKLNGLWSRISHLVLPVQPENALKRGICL
Sequence of Left-right determination factor 2 (Homo sapiens) (O00292 whole entry, looked up): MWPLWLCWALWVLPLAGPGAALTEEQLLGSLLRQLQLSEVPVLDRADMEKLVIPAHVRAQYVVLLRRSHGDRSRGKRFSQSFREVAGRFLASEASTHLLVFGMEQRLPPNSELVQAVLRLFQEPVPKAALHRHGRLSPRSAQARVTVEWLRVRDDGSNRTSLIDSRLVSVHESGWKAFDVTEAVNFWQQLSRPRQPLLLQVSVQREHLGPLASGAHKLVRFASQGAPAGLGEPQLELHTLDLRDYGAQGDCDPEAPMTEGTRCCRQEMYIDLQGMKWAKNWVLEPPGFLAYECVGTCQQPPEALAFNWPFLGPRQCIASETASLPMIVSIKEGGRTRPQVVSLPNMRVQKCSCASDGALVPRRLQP

Turning to `CC(C)c1ccc(NN2C(C(O)c3ccccn3)C=CC3C(=O)N(c4ccccc4)C(=O)C32)cc1` (stereo not given), the composite z-score worked out at 1.51 in experiment [1]; 0.581 in experiment [3]; 1.11 in experiment [4]; 0.214 in experiment [5]; 0.145 in experiment [6]; 0.04 in experiment [7]. In addition, the composite z-score in [8] is 1.7; in experiment [9], 1.34; in experiment [10], 0.964; in the experiment with Albumin (Bos taurus) it was 0.835; in experiment [12] it was 0.447; in experiment [13], 0.142. For the same compound, the composite z-score in [14] was 0.808; in [15], 2.92; in [16], 0.881; in the experiment on Sam68 (KHDRBS1), 1.32; in [17], -0.159; in experiment [18] it was 1.1. Further, the z-score in experiment [2] is -0.112. The composite Z-score in experiment [11] was -0.232 (inactive).

`C=CCC(OC(C)=O)[C@@H]1[C@@H](N(Cc2ccc(-c3ccccc3)cc2)C(=O)Cc2ccc(OC)cc2)c2cc(OCCCO)ccc2N1C(=O)c1ccc(-c2ccccc2)cc1` (stereo not given in full): the composite z-score was -0.354 in experiment [1]; 0.265 in [3]; 0.36 in experiment [4]; 0.807 in [5]; -0.0718 in experiment [6]; -0.229 in [7]. Further, the composite z-score is -0.174 in experiment [8]; 0.609 in experiment [9]; 0.544 in [10]; -0.146 in the experiment with Albumin (Bos taurus); 0.268 in [12]; 0.0224 in experiment [13]. Besides, the composite z-score in experiment [14] is 0.204; in [15] it was -0.0315; in [16] it was 0.394; in the experiment on Sam68 (KHDRBS1) it was -0.323; in [17] it was 0.268; in experiment [18], -0.781. For the same compound, in experiment [2], the z-score was 0.257. Further, in experiment [11], the composite Z-score is -0.427 (inactive).

In the case of `C=CCOC(=O)[C@@H]1[C@H]2C(=O)O[C@H](c3ccccc3)[C@H](c3ccccc3)N2[C@H](c2ccc(OCCOC(=O)[C@@H]3C[C@@H]4C(=O)N5CCC[C@H]5C(=O)N4[C@@H]3c3cccc(OCCO)c3)cc2)[C@@]12C(=O)Nc1ccc(I)cc12`, the composite z-score in experiment [1] is 1.31; in experiment [3], 0.56; in experiment [4] it was 1.25; in experiment [5] it was -0.141; in experiment [6], -0.0718; in experiment [7], -0.264. In addition, the composite z-score was -0.342 in experiment [8]; 0.972 in experiment [9]; 1.11 in experiment [10]; 0.226 with Albumin (Bos taurus); -0.055 in experiment [12]; -0.101 in experiment [13]. Moreover, the composite z-score in experiment [14] stood at 0.0553; in [15], 1.34; in [16], 0.167; in the experiment with Sam68 (KHDRBS1), 1.29; in [17], 1; in experiment [18] it was 1.14. Further, the z-score in experiment [2] was -1.01. Besides, in experiment [11], the composite Z-score was -0.244 (inactive).

Take `O=C1NC(=O)C2C1C=CC(C(O)CCc1ccccc1)N2Nc1ccccn1` (stereo not given): the composite z-score in experiment [1] was -0.574; in [3], -0.0953; in experiment [4] it was 0.901; in experiment [5] it was 0.569; in experiment [6], -0.0445; in experiment [7], -0.262. Besides, the composite z-score was -0.279 in experiment [8]; 2.33 in [9]; 0.67 in experiment [10]; 0.558 in the experiment with Albumin (Bos taurus); -0.145 in [12]; -0.0116 in experiment [13]. The composite z-score is 0.894 in experiment [14]; 1.02 in experiment [15]; 1.59 in [16]; 0.438 with Sam68 (KHDRBS1); 0.0374 in [17]; 0.891 in experiment [18]. Also, the z-score in experiment [2] turned out to be 0.204. In addition, the composite Z-score in experiment [11] was 1.62 (inactive).

Consider `COC(=O)[C@@]1(Cc2ccc(OC)cc2)[C@H]2c3cc(C(=O)N4CCCC4)n(Cc4ccc(C)o4)c3C[C@H]2CN1C(=O)c1ccccc1`, for which the composite z-score in experiment [1] is 1.2; in experiment [3], -0.242; in experiment [4], 0.493; in [5] it was 0.0918; in experiment [6] it was 0.457; in [7], 0.444. For the same compound, the composite z-score was -0.504 in experiment [8]; 0.762 in experiment [9]; 0.287 in experiment [10]; 0.963 in the experiment with Albumin (Bos taurus); 0.74 in [12]; 0.0489 in [13]. Besides, the composite z-score in [14] was 0.614; in experiment [15], 1.23; in experiment [16] it was 0.0793; in the experiment with Sam68 (KHDRBS1) it was 0.762; in experiment [17], -0.425; in [18], 0.88. The same compound had a z-score in experiment [2] of -3.68. Besides, in experiment [11], the composite Z-score was -0.282 (inactive).
